“And” between values parts separate entries of the source, which are not always exact repeats. Identical values can stand only once. Records with an inconclusive call do not appear. Where a call stands in place of a potency, no number is given. Values without a mark were called inactive. The source made the active and inactive calls. Calls come from the whole dose curve; as a rule, active = well fitted curve in the direction sought with a large enough effect; inconclusive = small, poorly fitted or top-dose-only effect, or another doubt; inactive = no such curve, though single readings can be large; an effect the other way counts as inactive or inconclusive.
What was measured:
[1] = target: Cellular tumor antigen p53 (Homo sapiens) (UniProt P04637); assay: Primary qHTS for small molecule compounds that upregulate eGFP-tagged delta133p53alpha (in N-terminal) cells. (AID 2060322); settings: NCI-H358 eGFP-delta133p53alpha fluorescence, 24 h; activation: active compounds read high; note: nearly all actives have a fitted effect of over 75% in size; note: potency is the fitted concentration of half-maximal effect; for activation: series mostly up to about 56 µM
Method in brief: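 NCI-H358 cells pre-induced 24 h with 10 ng/ml doxycycline to express N-terminal eGFP-delta133p53alpha, then dosed 24 h at 37C without doxycycline; fixed, Hoechst-stained, GFP intensity by laser scanning cytometry, normalized to DMSO (0%) and 57.5 uM 5-azacytidine (100%).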

[2] = target: Aldehyde dehydrogenase, mitochondrial (Homo sapiens) (UniProt P05091); assay: qHTS for Inhibitors of the Aldehyde Dehydrogenase Family (ALDH2) Primary screen (AID 2061308); note: nearly all actives have a fitted effect of over 55% in size
[3] = target: Retinaldehyde dehydrogenase 3 (Homo sapiens) (UniProt P47895); assay: qHTS for Inhibitors of the Aldehyde Dehydrogenase Family (ALDH1A3) Validation screen (AID 2061312); note: nearly all actives have a fitted effect of over 45% in size
[4] = target: Retinaldehyde dehydrogenase 3 (Homo sapiens) (UniProt P47895); assay: qHTS for Inhibitors of the Aldehyde Dehydrogenase Family (ALDH1A3) Primary screen (AID 2061315)
[5] = BET inhibitor-based combinations targeting novel dependencies in MECOM-rearranged (r) AML: SET-2 cell line (AID 2202231); settings: SET-2 AML cells viability, CellTiter-Glo luminescence, 48 h; viability: active compounds read low, series mostly up to about 46 µM; note: nearly all actives have a fitted effect of over 35% in size
Method in brief: (§1)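 Viability of cells (500 per well) is scored by luminescent CellTiter-Glo at 48 hr post-dosing. Eleven-point titrations are normalized to DMSO and empty controls and reduced to AUC values.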

[6] = BET inhibitor-based combinations targeting novel dependencies in MECOM-rearranged (r) AML: HNT-34 cell line (AID 2202234); note: nearly all actives have a fitted effect of over 35% in size; note: potency is the fitted concentration of half-maximal effect
Method in brief: (§2)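 Using pin-tool transfer, drugs were added in 11 doses to cells (500/well), incubated 48 hr, and assessed with CellTiter-Glo. Z-AUC is a mean-centring transformation applied separately to each screened line.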

[7] = BET inhibitor-based combinations targeting novel dependencies in MECOM-rearranged (r) AML: UCSD-AML1 cell line (AID 2202235); note: nearly all actives have a fitted effect of over 40% in size; note: potency is the fitted concentration of half-maximal effect
Method in brief: as §2

[8] = BET inhibitor-based combinations targeting novel dependencies in MECOM-rearranged (r) AML: AML-191 cell line (AID 2202236; note: nearly all actives have a fitted effect of over 35% in size; note: potency is the fitted concentration of half-maximal effect)
Method in brief: as §1

[9] = BET inhibitor-based combinations targeting novel dependencies in MECOM-rearranged (r) AML: AML-194 cell line (AID 2202237; note: nearly all actives have a fitted effect of over 40% in size; note: potency is the fitted concentration of half-maximal effect)
Method in brief: as §1

[10] = BET inhibitor-based combinations targeting novel dependencies in MECOM-rearranged (r) AML: OCI-AML3 cell line (AID 2202232); settings: Potency: OCI-AML3 viability; note: nearly all actives have a fitted effect of over 35% in size; note: potency is the fitted concentration of half-maximal effect
Method in brief: as §1

[11] = BET inhibitor-based combinations targeting novel dependencies in MECOM-rearranged (r) AML: MV-4-11 cell line (AID 2202233); note: nearly all actives have a fitted effect of over 45% in size; note: potency is the fitted concentration of half-maximal effect
Method in brief: as §2

Chain of Cellular tumor antigen p53 (Homo sapiens) (P04637 whole entry, looked up): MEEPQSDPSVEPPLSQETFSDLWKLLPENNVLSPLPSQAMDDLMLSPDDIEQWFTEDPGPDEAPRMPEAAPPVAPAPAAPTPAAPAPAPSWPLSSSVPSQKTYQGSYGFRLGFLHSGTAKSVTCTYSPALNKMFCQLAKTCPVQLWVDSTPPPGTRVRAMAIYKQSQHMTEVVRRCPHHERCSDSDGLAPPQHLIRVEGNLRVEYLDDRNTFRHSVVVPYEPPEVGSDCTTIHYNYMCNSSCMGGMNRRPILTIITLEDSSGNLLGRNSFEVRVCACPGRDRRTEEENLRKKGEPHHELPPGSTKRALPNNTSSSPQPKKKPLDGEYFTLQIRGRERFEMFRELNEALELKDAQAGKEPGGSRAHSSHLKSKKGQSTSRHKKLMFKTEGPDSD

Row | Compound | activation [1] | Potency [2] | Potency [3] | Potency [4] | viability [5] | Potency [6] | Potency [7] | Potency [8] | Potency [9] | Potency [10] | Potency [11] | Potency [1]
1 | CN(C)N(C)C(=O)[C@@]1(Cc2ccccc2)CCCN(C(=O)[C@@H](Cc2c[nH]c3ccccc23)NC(=O)C(C)(C)N)C1 | -17.2% | inactive | inactive | inactive | 113% | 16.6 µM (active) | inactive | inactive | inactive | – | – | –
2 | FC(F)(F)c1ccc(CNc2ccc(Cc3c[nH]c4ncccc34)cn2)cc1 | 2.39% | inactive | inactive | inactive | – | – | – | 13.2 µM (active) | 16.6 µM (active) | 20.9 µM (active) | 0.525 µM (active) | –
3 | NC1(C(=O)N[C@@H](CCO)c2ccc(Cl)cc2)CCN(c2ncnc3[nH]ccc23)CC1 | 7.49% | inactive | inactive | inactive | – | 10.5 µM (active) | 1.48 µM (active) | – | – | 6.61 µM (active) | 4.17 µM (active) | –
4 | O=C1[C@H](CC[C@H](O)c2ccc(F)cc2)[C@@H](c2ccc(O)cc2)N1c1ccc(F)cc1 | -8.47% and 7.16% | inactive | inactive | inactive | – | – | – | – | – | 20.9 µM (active) | 16.6 µM (active) | –
5 | CCC[C@H](N[C@H]1CCc2cc(F)cc(F)c2C1)C(=O)Nc1cn(C(C)(C)CNCC(C)(C)C)cn1 | -12.9% | inactive | inactive | inactive | – | – | inactive | – | inactive | 11.8 µM (active) | – | –
6 | CC[C@H](CC#N)OC(=O)N[C@@H](C)c1cccc(NC(=O)Nc2ccc(-c3cnco3)c(OC)c2)c1 | 7.84% and -10.5% | inactive | inactive | inactive | – | 0.525 µM (active) | 0.296 µM (active) | – | – | 0.468 µM (active) | – | –
7 | c1cc(Nc2cc(C3CC3)[nH]n2)nc(Nc2ccc3nc[nH]c3c2)n1 | – | inactive | inactive | inactive | – | 0.263 µM (active) | 0.332 µM (active) | 0.235 µM (active) | 0.372 µM (active) | 0.263 µM (active) | 0.0525 µM (active) | 0.849 µM (active)
8 | Cc1nc2c([nH]1)CCN(C(=O)c1ccc(NC(=O)c3ccccc3-c3ccccc3)cc1)c1ccccc1-2 | -5.73% and -5.25% | inactive | inactive | inactive | – | – | inactive | – | inactive | 14.8 µM (active) | 20.9 µM (active) | –
9 | COc1nc(C)cnc1NS(=O)(=O)c1cccnc1-c1ccc(-c2nnco2)cc1 | 13.1% and 3.34% | inactive | inactive | inactive | – | inactive | inactive | inactive | inactive | inactive | inactive | –
10 | O=C(NC[C@H](O)CN1CCc2ccccc2C1)c1cc(NC2COC2)ncn1 | 11.2% and -21.4% | inactive | inactive | inactive | 97% | inactive | inactive | inactive | inactive | – | – | –
11 | COc1cc(C)c(Sc2cnc(NC(=O)c3ccc(CNC(C)C(C)C)cc3)s2)cc1C(=O)N1CCN(C(C)=O)CC1 (stereo not given) | -11.2% and 19.6% | inactive | inactive | inactive | – | 16.6 µM (active) | 16.6 µM (active) | 16.6 µM (active) | 14.8 µM (active) | 20.9 µM (active) | – | –
12 | CCc1nc(-c2cccc(C)c2)c(-c2ccnc(NC(=O)c3ccccc3)c2)s1 | 17.2% | inactive | inactive | inactive | – | – | – | – | – | 0.0093 µM (active) | 10.5 µM (active) | –
13 | OCCn1cc(-c2cnc3nnn(Cc4ccc5ncccc5c4)c3n2)cn1 | -13.3% and 3.34% | inactive | inactive | inactive | 101% | – | inactive | – | inactive | – | – | –
14 | Cc1cc(C)cc(NC(=O)Cc2ccc(OC(C)(C)C(=O)O)cc2)c1 | -4.3% | inactive | inactive | inactive | – | inactive | – | inactive | inactive | inactive | inactive | –
15 | CCNC1(C(N)=O)CCN(c2ncnc3c2nc(-c2ccccc2Cl)n3-c2ccc(Cl)cc2)CC1 | 0.477% | inactive | inactive | inactive | – | 26.3 µM (active) | inactive | – | – | inactive | – | –
16 | CC[C@@H](C)Nc1cc(C(=O)NC2CC3CCC(C2)N3c2ccc(C(=O)C3CC3)cn2)c(C)cc1C(N)=O (stereo not given in full) | -11% | inactive | inactive | inactive | – | 0.148 µM (active) | 0.263 µM (active) | 0.209 µM (active) | 0.118 µM (active) | 0.166 µM (active) | 0.0661 µM (active) | –
